Assay results reported in PubChem BioAssay AID1490 (National Center for Advancing Translational Sciences (NCATS), 2009).
Out of some 310,000 compounds screened, about 11,000 (3.5%) were called active. Roughly 4% stayed inconclusive and do not appear here. This is one part of a sample in which actives are shown more often than they occur. Calls come from the whole dose curve; as a rule, active = well fitted inhibition curve with a large enough effect; inconclusive = small, poorly fitted or top-dose-only effect, or another doubt; inactive = no such curve, though single readings can be large or run the other way.

target: 4'-phosphopantetheinyl transferase ffp (Bacillus subtilis) (UniProt Q9F4F7); assay: qHTS Assay for Inhibitors of Bacillus subtilis Sfp phosphopantetheinyl transferase (PPTase); conditions: Biochemical Sfp PPTase activity;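 note: the enzyme is Sfp with the accession as filed and its product quenches rhodamine fluorescence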;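 for largest response in the series, negative = inhibition: 0% = enzyme reaction without inhibitor and -100% = no enzyme wells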
Procedure, shortened: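 With Hepes-Na pH 7.6 buffer containing 10 mM MgCl2, Sfp (15 nM) modified BHQ-2-YbbR (12.5 uM) using rhodamine-CoA (5 uM). Two reads 30 minutes apart at 525/598 nm yielded each well's rate.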
Potency is the fitted concentration of half-maximal effect.

For `COc1cc(OC)c(NS(=O)(=O)c2cn(C)cn2)cc1Cl`, which largest response in the series, negative = inhibition is on record?
The largest response in the series, negative = inhibition was 14.3% (inactive).

Which largest response in the series, negative = inhibition does the source give for `C/C(=N\Nc1ncc(Cl)cc1Cl)c1ccc(S(=O)(=O)NCc2ccco2)cc1` here?
Its largest response in the series, negative = inhibition is -16.4% (inactive).

With `C/C(=N\NC(=O)C(N)=O)c1ccc2c(c1)OCCO2` as the compound, how does the largest response in the series, negative = inhibition read?
Its largest response in the series, negative = inhibition is -17.8% (inactive).

`COc1ccccc1N1CCN(S(=O)(=O)CCNC(=O)c2ccc(OC(C)C)cc2)CC1` was tested. Which largest response in the series, negative = inhibition did it give?
Its largest response in the series, negative = inhibition is 3.56% (inactive).

With `O=C(c1ccc(Br)o1)N1CCN(CCOc2ccccc2)CC1` as the compound, how does the largest response in the series, negative = inhibition read?
The largest response in the series, negative = inhibition was 15.3% (inactive).

How did the largest response in the series, negative = inhibition turn out when `CCOC(=O)[C@@H]1[C@H]2COc3cc(OC)ccc3[C@H]2N2C(=O)N(c3ccc(F)cc3)C(=O)[C@]12C` was run?
Its largest response in the series, negative = inhibition is 11.1% (inactive).

`Cn1c(SCC(=O)N2CCCCC2)nc2c(c1=O)SCC2` was tested. Which largest response in the series, negative = inhibition did it give?
Its largest response in the series, negative = inhibition is 15.7% (inactive).

With `O=C(NCCS(=O)(=O)N1CCN(c2ccccc2F)CC1)c1ccc(Br)o1` as the compound, how does the largest response in the series, negative = inhibition read?
The largest response in the series, negative = inhibition was 27.4% (inactive).

With `CC(C)(C)C(=O)NC(NC(=S)Nc1ccc(S(N)(=O)=O)cc1)C(Cl)(Cl)Cl` (stereo not drawn) as the compound, how does the largest response in the series, negative = inhibition read?
Its largest response in the series, negative = inhibition is 7.73% (inactive).

For `O=c1cc(-c2ccc(O)cc2)oc2c(-c3cc(-c4cc(=O)c5c(O)cc(O)cc5o4)ccc3O)c(O)ccc12`, which largest response in the series, negative = inhibition is on record?
Its largest response in the series, negative = inhibition is -11.5% (inactive).

How did the largest response in the series, negative = inhibition turn out when `O=C(N/C(=C\c1ccc([N+](=O)[O-])cc1)C(=O)N1CCOCC1)c1cccc(Br)c1` was run?
The largest response in the series, negative = inhibition was 3.86% (inactive).

With `O=C(Cc1ccc(Cl)cc1)NC1CCS(=O)(=O)C1` (stereo not drawn) as the compound, how does the largest response in the series, negative = inhibition read?
The largest response in the series, negative = inhibition was 11.6% (inactive).

For `COc1ccc(CNC(=O)C2CCN(C(=O)c3ccco3)CC2)cc1`, which largest response in the series, negative = inhibition is on record?
The largest response in the series, negative = inhibition was 5.46% (inactive).

With `Cc1ccc(S(=O)(=O)C(C#N)c2nc3ccccc3nc2N2CCCC2)cc1C` (stereo not drawn) as the compound, how does the Potency read?
Its Potency is 50.1 µM (active).

Which largest response in the series, negative = inhibition does the source give for `Cc1ccc(NS(=O)(=O)c2ccc3c(c2)NC(=O)CO3)cc1` here?
Its largest response in the series, negative = inhibition is 7.8% (inactive).

Which largest response in the series, negative = inhibition does the source give for `Cc1ccc(S(=O)(=O)N(Cc2ccccc2)c2ccccn2)cc1[N+](=O)[O-]` here?
Its largest response in the series, negative = inhibition is 11.4% (inactive).

Which largest response in the series, negative = inhibition does the source give for `CCC(C(=O)NCCC(C)C)N(Cc1ccccc1Cl)C(=O)c1snc(C(N)=O)c1N` (stereo not drawn) here?
Its largest response in the series, negative = inhibition is 7.3% (inactive).

`CC(=O)c1cccc(OCc2cc(C(=O)NC(C)Cc3cccnc3)no2)c1` (stereo not drawn) was tested. Which largest response in the series, negative = inhibition did it give?
Its largest response in the series, negative = inhibition is 16.6% (inactive).

Which Potency does the source give for `Oc1ccc(CNc2ccccc2O)cc1` here?
Its Potency is 50.1 µM (active).

How did the largest response in the series, negative = inhibition turn out when `CCCCC(CC)CNC(=O)C(=O)C1C(=O)Nc2ccccc21` (stereo not drawn) was run?
Its largest response in the series, negative = inhibition is 22% (inactive).

For `CCCn1cc(S(=O)(=O)c2ccc(C)cc2)c(=O)c2cc(OCC)ccc21`, which largest response in the series, negative = inhibition is on record?
Its largest response in the series, negative = inhibition is 0.066% (inactive).

Which largest response in the series, negative = inhibition does the source give for `O=C(CSc1ccc(-c2ccc(F)cc2)nn1)Nc1ccc2c(c1)OCCO2` here?
Its largest response in the series, negative = inhibition is -25.1% (inactive).

With `C#CC(C)(C)NC(=O)c1cnc(-c2ccccc2)nc1-c1ccccc1` as the compound, how does the largest response in the series, negative = inhibition read?
Its largest response in the series, negative = inhibition is 8.13% (inactive).

`c1ccc(Cc2nn3c(Cn4cnc5ccccc54)nnc3s2)cc1` was tested. Which largest response in the series, negative = inhibition did it give?
Its largest response in the series, negative = inhibition is -63.8% (inactive).

Which largest response in the series, negative = inhibition does the source give for `COc1cc(OC)c2c(C)cc(=O)oc2c1C(CCN1CCCCC1)c1ccc(N(C)C)cc1` (stereo not drawn) here?
The largest response in the series, negative = inhibition was -9.21% (inactive).

Which largest response in the series, negative = inhibition does the source give for `Cc1ccc2c(c1)N(CC(=O)NCCc1ccc(Cl)cc1)C(=O)c1cccnc1O2` here?
The largest response in the series, negative = inhibition was -4.46% (inactive).

For `O=C(CN1C(=O)c2ccccc2S1(=O)=O)NC1CCCCC1`, which largest response in the series, negative = inhibition is on record?
The largest response in the series, negative = inhibition was 15.6% (inactive).

With `O=C(CN1CCN(S(=O)(=O)c2ccc(Cl)s2)CC1)NCc1ccc(Cl)cc1` as the compound, how does the Potency read?
The Potency was 56.2 µM (active).

For `COc1cccc2cc(-c3cc(=O)oc4cc(C)c(O)cc34)oc12`, which largest response in the series, negative = inhibition is on record?
Its largest response in the series, negative = inhibition is -19.1% (inactive).

How did the largest response in the series, negative = inhibition turn out when `Cc1ccc(/C=N/NC(=O)CSc2nc3ccccc3o2)cc1` was run?
The largest response in the series, negative = inhibition was -16.9% (inactive).

With `Cc1ccc(C)c(N2CCN(C(=O)CCCn3c(=O)c4cccn4c4cccnc43)CC2)c1` as the compound, how does the largest response in the series, negative = inhibition read?
The largest response in the series, negative = inhibition was 14.7% (inactive).

Which Potency does the source give for `COc1cc(C(=S)NCc2ccccc2)cc(Br)c1O` here?
Its Potency is 8.91 µM (active).

`Cc1cccc(-c2nc3ccc(C(=O)NCCN4CCN(C)CC4)cc3nc2-c2cccc(C)c2)c1` was tested. Which Potency did it give?
Its Potency is 50.1 µM (active).

How did the Potency turn out when `O=C(CSc1nnc(-c2cccs2)n1Cc1ccco1)c1ccc2c(c1)OCO2` was run?
Its Potency is 56.2 µM (active).

`Cc1cc(C)c2nc(-c3ccco3)cc(C(=O)O)c2c1` was tested. Which Potency did it give?
The Potency was 20 µM (active).

`N#Cc1ccsc1NC(=O)CN1CCCCC1` was tested. Which Potency did it give?
The Potency was 89.1 µM (active).

How did the largest response in the series, negative = inhibition turn out when `O=C(Nc1nnc(-c2ccc(F)cc2)s1)c1c(F)cccc1Cl` was run?
Its largest response in the series, negative = inhibition is 11.5% (inactive).

`O=C(CN(C(=O)CNC(=O)c1cccs1)c1cccc(F)c1)NC1CCCCC1` was tested. Which largest response in the series, negative = inhibition did it give?
The largest response in the series, negative = inhibition was 6.32% (inactive).

For `CCOc1ccc(N(CC(=O)Nc2cccc(OC)c2)S(C)(=O)=O)cc1`, which largest response in the series, negative = inhibition is on record?
Its largest response in the series, negative = inhibition is 21.6% (inactive).

`O=C(NC(=S)NC1CCS(=O)(=O)C1)c1cccc([N+](=O)[O-])c1` (stereo not drawn) was tested. Which largest response in the series, negative = inhibition did it give?
Its largest response in the series, negative = inhibition is -2.6% (inactive).

With `O=C(Cc1ccc(Br)cc1)NCCN1CCOCC1` as the compound, how does the largest response in the series, negative = inhibition read?
The largest response in the series, negative = inhibition was 14.6% (inactive).

For `COc1ccc(C2=NN(C(C)=O)C(c3ccccc3)C2)cc1` (stereo not drawn), which largest response in the series, negative = inhibition is on record?
The largest response in the series, negative = inhibition was 9.33% (inactive).

`CCC(=O)N(Cc1cc2cc(OC)ccc2[nH]c1=O)c1ccccc1C` was tested. Which largest response in the series, negative = inhibition did it give?
Its largest response in the series, negative = inhibition is 6.41% (inactive).

For `Oc1ccc(C2Nc3cccc4cccc(c34)N2)cc1`, which Potency is on record?
Its Potency is 35.5 µM (active).

Which largest response in the series, negative = inhibition does the source give for `COc1cccc(CNC(=O)C2CCCN(S(=O)(=O)N3CC(C)CC(C)C3)C2)c1` (stereo not drawn) here?
The largest response in the series, negative = inhibition was 6.86% (inactive).

With `COc1cc(S(=O)(=O)N2CCN=C2c2ccccc2)ccc1Cl` as the compound, how does the largest response in the series, negative = inhibition read?
Its largest response in the series, negative = inhibition is 14% (inactive).

`O=C(CN1C(=O)COc2ccccc21)NCCN1CCc2ccccc2C1` was tested. Which largest response in the series, negative = inhibition did it give?
The largest response in the series, negative = inhibition was 7.58% (inactive).

For `CC(C)C(=O)Nc1ccc2oc(=O)ccc2c1`, which largest response in the series, negative = inhibition is on record?
Its largest response in the series, negative = inhibition is 13.6% (inactive).
